About 83,000 compounds went through this panel and 20% of them were active in at least one assay; those are over-represented in the sample as a whole.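 Single-concentration screen, 48 h exposure, 96-well plates. Endpoint: percent growth. Below 10 = active.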 Unmarked numbers belong to inactive results. Activity calls are given as the source filed them.

The subject of the assay is SF-268 CNS. Briefly: NCI-60 one-dose screen, 48 h (100 = growth as untreated, 0 = no growth, -100 = all killed). Conditions: 10 µM unless noted.
With `COC(=O)C[C@](O)(CCCC(C)(C)O)C(=O)O[C@H]1C(OC)=C[C@@]23CCCN2CCc2cc4c(cc2[C@@H]13)OCO4`, the growth is -6.53% (active).

`COc1cc(/C=C2\C(=N)N=C(SCc3nc4ccccc4[nH]3)NC2=O)ccc1O`: the growth was 111%.

In the case of `N/C(=N\N=C\c1ccc([N+](=O)[O-])cc1)c1c(N)nc(=S)[nH]c1-c1ccc(Cl)cc1Cl`, the growth is 94.9%.

Consider `CC1(c2cc3cc(Cl)ccc3oc2=O)NC(=O)c2c(/C=C/C(=O)OC3CC4CCC3(C)C4(C)C)cccc2N1` (stereo not given), for which the growth is 78.5%.

On to `O=C(N=Nc1c(O)[nH]c2ccc(Cl)cc12)c1ccc2nc(-c3ccccc3)[nH]c2c1`, for which the growth was 21.8%.

`O=C(O)c1cccc(-c2ccc(/C=N/NC(=O)c3[nH]c4ccc(Br)cc4c3-c3ccccc3)o2)c1`: the growth was 47.6%.

As for `CC1(C)CC[C@]2(C(=O)Nc3ccccc3)CC[C@]3(C)C(=CCC4[C@@]5(C)C[C@@H](O)[C@H](O)[C@@](C)(CO)C5CC[C@]43C)C2C1` (stereo not given in full), the growth was 61.2%.

As to `O=c1[nH]c2ccccc2cc1CSc1cccc(Nc2nccc(-c3ccc4ccccc4c3)n2)c1`, the growth was 98.1%.

`Clc1cccc(N/N=C/c2c[nH]c3ccc(Br)cc23)n1`: the growth is 40.8%.

On to `CSc1ccc(NC(=O)c2ccc3nnn(/C(C#N)=C/c4ccccn4)c3c2)cc1`, for which the growth was -3.01% (active).

With `Cc1c(C(=O)NNC(=O)c2ccc(Cl)cc2)nnn1-c1ccc(Cl)cc1`, the growth is 105%.

Take `CN(C)c1nc(NCCNS(=O)(=O)c2ccc(C(=O)/C=C/c3ccc(F)cc3)cc2)nc(Nc2ccc(F)cc2)n1`: the growth was -59% (active).

In the case of `CNC(=O)c1cc(Oc2ccc3nc(NC(=O)Nc4cccc(OC(F)(F)F)c4)sc3c2)ccn1`, the growth was 11.8%.

For `CC(C)(C)OC(=O)/C=C/c1cccc2c1C(=O)NC(C)(c1cc3cc(Cl)ccc3oc1=O)N2` (stereo not given), the growth is 51.4%.

Turning to `Cc1ccc(C2CC(c3ccc(S(=O)(=O)NCCNc4nc(Nc5ccc(F)cc5)nc(N(C)C)n4)cc3)=Nc3c(N)nc(N)nc3N2)cc1` (stereo not given), the growth is 57.7%.

For `CC1=C(C(=O)OC(C)C)C(c2cccc(O)c2)NC(=S)N1` (stereo not given), the growth was 109%.

As for `C[C@H](Nc1nc(NCCc2ccccc2)nc2ccccc12)c1ccccc1`, the growth is -70.4% (active).

As to `COc1ccc(-c2c(Nn3cnnn3)no[n+]2[O-])cc1`, the growth is 66.3%.

Consider `Cn1cc(NC(=O)c2cc(NC(=O)c3ccc(C#Cc4ccccc4)cc3)cn2C)cc1C(=O)NCCCN1CCOCC1`, for which the growth was 63.2%.

Turning to `COc1cc(NC(=O)c2cccc(C3CCc4c(cc(OC)c(OC)c4OC)O3)c2)cc(OC)c1OC` (stereo not given), the growth is 73.1%.

For `COc1ccc(-c2nnc3ccc(N/N=C/c4ccc(C)cc4)nn23)cc1`, the growth is 59.1%.

Regarding `Cc1ccc(-n2c(-c3cc4ccccc4nc3Cl)noc2=O)cc1`, the growth was 86.7%.

Regarding `CC(=O)Oc1ccccc1C(=O)[Se]CC(=O)Nc1cccc(C(F)(F)F)c1`, the growth is 2.38% (active).

On to `N#Cc1c(-c2ccccc2Cl)cc(-c2ccc3ccccc3c2)[nH]c1=O`, for which the growth was 22.5%.

For `CCCCNC(=S)Nc1ccc(OCc2nc3ccccc3[nH]2)cc1`, the growth was 44.2%.

With `COc1ccc(-c2nc3cc(C)ccc3n2CC(=O)N=Nc2c(O)[nH]c3ccccc23)cc1`, the growth is -5.5% (active).

In the case of `COc1ccc(-c2nc3ccc(C(=O)NN4C(=O)c5ccc([N+](=O)[O-])cc5C4=O)cc3[nH]2)cc1`, the growth was 105%.

In the case of `O=c1oc2ccccc2cc1-c1csc(N=Nc2c(O)[nH]c3ccc(Cl)cc23)n1`, the growth is 82.1%.

With `CN(C)c1ccnc(CNCCSC2(c3ccccc3)c3ccccc3C=Cc3ccccc32)c1`, the growth is -30.7% (active).

Turning to `COc1cc2c(c(OC)c1OC)C(=O)CC(c1cccc(NC(=O)c3cc(NC(=O)[C@@H](N)CO)ccc3C)c1)O2` (stereo not given in full), the growth is 111%.

Take `COc1ccc(C(=O)/C=C/c2c(F)cccc2Cl)cc1S(N)(=O)=O`: the growth is 24.4%.

For the compound `O=C(Nc1cccc(-n2cnc3cc(-c4ccc(O)cc4)ccc32)c1)C1CC1`, the growth is 34.9%.

Consider `COc1ccc(C2(SCCNCc3cc(N(C)C)ccn3)c3ccccc3C=Cc3ccccc32)cc1`, for which the growth is 28.2%.

In the case of `N/C(=N\c1nc2ccccc2s1)NC(=O)Nc1ccccc1Br`, the growth is 1.62% (active).

As to `COc1ccc(C2=NN(c3ccccc3)C(c3ccc(OC)c(OCc4ccccc4)c3)C2)cc1OC` (stereo not given), the growth was 96.5%.

(Values after PubChem BioAssay (NCI).)
